Measurements reported in PubChem BioAssay AID1259313 (Sanford-Burnham Center for Chemical Genomics, 2017).
The campaign covered roughly 340,000 compounds. About 8,500 (2.5%) were called active. The entries come from a sample that favours actives as a whole. Unmarked numbers belong to inactive results.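 How the source made its calls: active means melting temperature shift of at least 10% of the positive control shift, at one fixed dose; inactive means the rest.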

Test system: Glutamate receptor ionotropic, NMDA 3A (GRIN3A) ligand-binding domain
Experiment: NR3A LBD thermal stabilization by compounds – biophysical, differential scanning fluorimetry, uHTS, primary screen (AID 1259313)
Conditions: at 25 µM, hits give high values, 0% = protein alone, 100% = glycine-bound protein

| Compound | Tm shift relative to glycine control |
| --- | --- |
| COc1ccccc1NC(=O)COC(=O)COc1ccccc1F | 0.17% |
| CCOC(=O)Cc1ncccc1C(=O)Nc1ccc(OC)cc1 | -0.6% |
| Cc1ccc(S(=O)(=O)N2[C@@H](c3ccc(Br)cc3)C(C(=O)O)=C[C@H]2CC2CCCC2)cc1 | -1.23% |
| Cc1ccc(C(=O)/C=C/Nc2ccc(S(=O)(=O)Nc3onc(C)c3C)cc2)cc1 | -6.78% |
| O=C(COC(=O)CSc1nnc(-c2ccc(Cl)cc2)o1)Nc1cc(Cl)cc(Cl)c1 | 19.4% (active) |
| O=C(OCc1ccc(-c2ccccc2)cc1)c1cccc(O)c1 | 9.28% |
| Cc1cc(C)cc(NC(=O)Cn2cnc3c(nnn3Cc3ccc(F)cc3)c2=O)c1 | 3.35% |
| Nc1nc(SCC(=O)Nc2ccc(Cl)cc2C(F)(F)F)n[nH]1 | 0.67% |
| CCCN(CCC)c1c([N+](=O)[O-])c(=O)oc2ccccc12 | -4.15% |
| CCc1ccc(NC(=O)C(=O)NNC(=O)c2cccs2)cc1 | -14.4% |
| CCCCC(=O)N(c1ccc(OC)cc1)C1C=CS(=O)(=O)C1 (centres undefined) | -8.09% |
| COCc1c(C(=O)N/N=C\c2cccnc2)nnn1-c1nonc1N | -1.82% |
| Oc1ccc(-c2cccc(-c3ccc(O)cc3)c2)cc1 | 31.9% (active) |
| O=C(NCc1cccs1)c1ccc2c(c1)ncn2C1CCCC1 | -0.09% |
| COc1ccc(C(=O)N2CCC(C(=O)Nc3cccc(C)c3)CC2)cc1OC | -0.09% |
| COc1ccc(N(CC(=O)Nc2ccc(C)cc2C)S(=O)(=O)c2ccccc2[N+](=O)[O-])c(OC)c1 | -2.12% |
| O=C(COc1ccccc1)Nc1ccc(F)cc1 | -8.63% |
| O=C(N/N=C/c1ccccn1)c1ccc(S(=O)(=O)N2CCCCCC2)cc1 | -1.75% |
| O=C(c1cccc(S(=O)(=O)N2CCCCCC2)c1)N1CCN(Cc2ccccc2)CC1 | 0.36% |
| COC1=CC(=O)OC(c2ccc(OC)cc2)C1 (centres undefined) | 3.44% |
| C=CCNC(=O)C1CC2c3ccccc3C1c1ccccc12 (centres undefined) | 1.25% |
| O=C(CNC(=O)[C@@H]1Cc2ccccc2CN1)NC1CCCCC1 | -12.5% |
| O=C(N/N=C/c1sc(N2CCCCC2)nc1-c1cccs1)c1cccnc1 | -0.4% |
| O=C(CCN1C(=O)C2CCCCC2C1=O)Nc1ccc(OC(F)F)cc1 (centres undefined) | 2.89% |

| Compound | Tm shift relative to glycine control |
| --- | --- |
| Cc1ccc2nc(/C(C#N)=C\c3ccc(OC(=O)c4cccs4)cc3)[nH]c2c1 | -1.46% |
| COc1ccc(S(=O)(=O)N2CCN(c3ncnc4c(-c5ccccc5)nsc34)CC2)cc1 | -1.19% |
| Cc1cc(=O)cc(C)[nH]1 | 13% (active) |
| O=C(Nc1ccc2c(c1)CCC2)c1cccc(S(=O)(=O)Nc2ccccc2Cl)c1 | 14.9% (active) |
| COc1ccccc1CNC(=O)CNC(=O)c1cn(-c2ccccc2OC)c(=O)c2ccccc12 | -0.54% |
| CCc1cccc2c3c([nH]c12)C(CC)(CC(=O)O)OCC3 (centres undefined) | 14.4% (active) |
| CN(C)S(=O)(=O)c1ccc(C(=O)NCC2(N3CCOCC3)CCCCC2)cc1 | -0.34% |
| Cc1ccc(-c2nn(-c3ccccc3)cc2/C=C/C(=O)Nc2cccc(S(N)(=O)=O)c2)cc1 | 28.9% (active) |
| CCCN(C(=O)c1nc2nccc(C)n2n1)c1c(N)n(Cc2ccccc2)c(=O)[nH]c1=O | -5.77% |
| O=C(Nc1cccc(F)c1)c1cc(-c2ccco2)nc2ccccc12 | 11.7% (active) |
| Nc1ccc(S(=O)(=O)Nc2nccc(/C=C/c3ccc(Br)s3)n2)cc1 | 3.72% |
| CN(c1ccc(C(=O)N2CCc3ccccc3C2)cc1)S(C)(=O)=O | -0.88% |
| COc1ccc(CCNC(=O)NS(=O)(=O)c2ccc(C)cc2)cc1OC | -2.28% |
| COc1ccc(CCNC(=O)CCc2ccccc2O)cc1OC | 19.5% (active) |
| Nc1ncnc(Nc2cccc(Cl)c2Cl)n1 | -0.42% |
| Cc1ccc(-n2c(C)cc(/C=N\NC(=O)CC(=O)NC(C)C)c2C)cc1 | -0.09% |
| COc1ccc(/C=C/c2nnc(NC(=O)C(C)C)s2)cc1 | 6.05% |
| CCCNC(=O)CSc1nc(Cc2ccccc2)nc2ccccc12 | -0.71% |
| CC(C)CCN1CCN=C1N(C)C | -0.97% |
| Cc1ccc(S(=O)(=O)N2CCCCC2)cc1NC(=O)c1cccnc1 | -0.36% |
| CC(C)C(=O)Nc1cccc(C(=O)Nc2ccc3c(c2)OCO3)c1 | -22.3% |
| Cc1ccc(C)c(OCCC(=O)OCC(=O)c2ccc3c(c2)NC(=O)CO3)c1 | 1.04% |
| CCOCCCNC(=O)Cc1cc(=O)[nH]c(=O)[nH]1 | -1.66% |
| COc1cccc(-n2c(SCC(=O)c3c[nH]c4ccccc34)nc3ccccc3c2=O)c1 | 8.21% |

| Compound | Tm shift relative to glycine control |
| --- | --- |
| COc1cc(C(C)=O)ccc1OC(=O)CN1C(=O)c2ccccc2C1=O | -1.44% |
| COc1cc(OC)cc(-c2cc3ccc(F)cc3cn2)c1 | 1.79% |
| CC(C)c1cc(CN2CCOCC2)cc(C(C)C)c1O | -0.77% |
| Cc1cccc(C(=O)Nc2ccc3c(c2)C(=O)N(CC(C)C)C3=O)c1 | 0.17% |
| CC(C)CNS(=O)(=O)c1ccc(C(=O)Nc2ccc3c(c2)OCO3)cc1 | -0.27% |
| O=C1CN(C(=O)c2cc(F)cc(F)c2)c2ccccc2N1 | -2.16% |
| Cc1ccc(N/C(N)=N/c2nc(C(F)(F)F)cc(C(F)(F)F)n2)cc1 | -6.73% |
| O=C(NC(=S)Nc1ccc(NC(=O)c2cccs2)cc1)c1ccc([N+](=O)[O-])cc1 | 24.7% (active) |
| Cc1cc(Nc2ccc(Br)cc2)nc2ccccc12 | 45.6% (active) |
| CC1=NN(C(N)=S)C(=O)C1N=Nc1cc(Cl)ccc1Cl (centres undefined) | 8.72% |
| Cc1cccc(N2CCN(C(=O)CN(C)S(=O)(=O)c3ccc4c(c3)CCC(=O)N4)CC2)c1C | 0.4% |
| Cc1cccc(Nc2nc3c(S(=O)(=O)c4ccccc4)nnn3c3ccccc23)c1C | 1.31% |
| COc1ccc2c(c1)C(SCC(=O)NCc1ccccc1)CC(C)(C)O2 (centres undefined) | -0.16% |
| Cc1ccc(S(=O)(=O)NCC(=O)Nc2ccc3c(c2)OCCO3)cc1 | 0.9% |
| CC(C)(C)C(=O)Nc1cccc(-c2ccc[nH]2)n1 | 11.2% (active) |
| Cc1cccc(Cn2c(N3CCN(c4ccccc4)CC3)nc3c2c(=O)n(C)c(=O)n3C)c1 | -1.11% |
| O=C(NCCc1ccccc1)C(=O)NCC1OCCN1S(=O)(=O)c1cccs1 (centres undefined) | 5.49% |
| COc1ccc(OC)c(C2C3=C(N=c4s/c(=C\c5cccc(O)c5)c(=O)n42)c2ccccc2CC3)c1 (centres undefined) | 17.9% (active) |
| Cc1cccc(N=C2NC(=O)/C(=C/c3cn(C)c4ccccc34)S2)c1 | 26.7% (active) |
| CCc1ccc(CN(C)C(=O)C2CCC(=O)N(Cc3cccc(OC)c3)C2)nc1 (centres undefined) | 1.62% |
| N#CCCN(C(=O)COC(=O)C1CCN(c2ccc(C(F)(F)F)cn2)CC1)c1ccc(F)cc1 | 1.13% |
| Clc1ccc(Nc2nc(-c3cccs3)cs2)nc1 | 23% (active) |
| NS(=O)(=O)c1ccc(NC(=S)NC(=O)c2cccc(Br)c2)cc1 | -9.81% |
| Cc1c(Cl)cccc1NC(=O)CC1SC(=NCC2CCCO2)NC1=O (centres undefined) | -1.26% |

| Compound | Tm shift relative to glycine control |
| --- | --- |
| NS(=O)(=O)c1cccc(NC(=O)CSc2nc3ccccc3n2-c2ccccc2)c1 | -3.25% |
| O=C(COc1ccccc1F)Nc1nc(-c2ccccn2)cs1 | -41.9% |
| CCCN1C(=O)C(NS(=O)(=O)c2ccc(N)cc2)(C(F)(F)F)C(C(=O)OC)=C1C (centres undefined) | 13.6% (active) |
| COc1ccccc1NC(=O)Nc1nc(CC(=O)Nc2ccccc2F)cs1 | 27.7% (active) |
| CN1C(=O)C(CC(N)=O)N(NC(=O)c2ccc(Cl)cc2)C1=S (centres undefined) | -3.25% |
| CN(C)c1ccc(NC(=S)N(CCc2ccccc2)C2CC(=O)N(c3c(Cl)cccc3Cl)C2=O)cc1 (centres undefined) | -2.73% |
| Cc1nn(-c2ccccc2)c(Cl)c1/C=C/C(=O)c1ccc(O)cc1 | 15.2% (active) |
| COc1ccc(CCN2CC(C(=O)OCC(=O)NCc3ccccc3Cl)CC2=O)cc1OC (centres undefined) | -0.25% |
| NC(=O)c1oc2ccccc2c1NC(=O)Cc1ccccc1 | -1.3% |
| O=C(COC(=O)C1CC2CCCC(C1)C2=O)NC(=O)c1ccccc1 (centres undefined) | -1.22% |
| Cc1ccc(Sc2cc(C(=O)c3ccccc3C(=O)O)ccc2[N+](=O)[O-])cc1 | 2.48% |
| Cc1ccc(C(=O)c2ccc(N3CCN(C)CC3)c([N+](=O)[O-])c2)cc1 | -4.39% |
| CC(C)OCCCNC(=O)C1CC(=O)N(C2CCCCCCC2)C1 (centres undefined) | 2.24% |
| Cc1cc(Cl)ccc1OCCCC(=O)NCc1ccncc1 | 21.3% (active) |
| CC(C)c1cc(NCc2ccccn2)n2c(nc3ccccc32)c1C#N | 1.69% |
| COc1cc(OC)cc(C(=O)N[C@H](C(=O)NNC(=O)c2ccc(Br)cc2)C(C)C)c1 | 13.6% (active) |
| COc1ccc(NC(=O)CS(=O)(=O)c2ccccc2)cc1 | 2.82% |
| Cc1nc2ccc(NC(=O)C3CCCCC3)cc2s1 | -3.66% |
| COc1cccc(CC2(CO)CCCN(CC3=Cc4cc(OC)ccc4OC3)C2)c1 (centres undefined) | -4.46% |
| O=C(Nc1ccc(OC(F)(F)F)cc1)c1ccc2c(c1)no[n+]2[O-] | -3.76% |
| CCOC(=O)c1cc2cc(C)ccc2[nH]1 | 0.1% |
| NS(=O)(=O)c1cc(C(=O)NCCOc2ccccc2)c(Cl)cc1Cl | -0.6% |
